Measurements published in PubChem BioAssay (Tox21).
The source made the active and inactive calls. Calls come from the whole dose curve; as a rule, active = well fitted curve in the direction sought with a large enough effect in the repeat runs; inconclusive = weak or mixed curves; inactive = flat fitted curve, though single readings scatter.

Assay: qHTS assay to test for compound auto fluorescence at 590 nm (red) in HEK293 cell free culture (AID 720683)
Conditions: cell-free medium autofluorescence, Ex540/Em590 red; series mostly up to 91.3 µM
In short: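 Cell-free wells of DMEM with 10% FBS received compound, and intrinsic fluorescence was read at excitation/emission 540/590 nm. Values expressed as equivalence to Rose Bengal sodium.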
% is set by controls: 0 for no effect and ±100 for the full control effect.

Q: With `CC(CO)(CO)CO` as the molecule, how does the outcome read?
A: The outcome was “inactive”.

Q: Which outcome does the source give for `O=C1OCCO1` here?
A: Its outcome is “inactive”.

Q: With `CC(=O)CC(=O)OC(C)(C)C` as the molecule, how does the outcome read?
A: The outcome was “inactive”.

Q: Which outcome does the source give for `CC1OCCC1=O` (configuration not stated) here?
A: Its outcome is “inactive”.

Assay: qHTS assay to test for compound auto fluorescence at 590 nm (red) in HepG2 cell free culture (AID 720684)
Conditions: cell-free medium autofluorescence, red 540/590 nm; series mostly up to 91.3 µM
In short: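 Auto fluorescence equivalency versus Rose Bengal sodium, red channel Ex/Em 540/590 nm; compounds in cell-free MEM/10% FBS; DMSO vehicle control.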

Q: Which outcome does the source give for `CC1CCc2c(N3CCC(O)CC3)c(F)cc3c(=O)c(C(=O)O)cn1c23` (configuration not stated) here?
A: Its outcome is “inactive”.

Q: For `Cc1ccc(C(C)NC(=O)[C@@H](NC(=O)OC(C)C)C(C)C)cc1` (some centres not stated), which outcome is on record?
A: Its outcome is “inactive”.

Q: With `CN(C)CC/C=C1/c2ccccc2COc2ccc(CC(=O)O)cc21` as the molecule, how does the outcome read?
A: Its outcome is “inactive”.

Q: For `Cc1cc(C)c(C(=O)O)c(C)c1`, which outcome is on record?
A: The outcome was “inactive”.

Q: With `CC1(C)[C@H]2CC[C@](C)(C2)[C@H]1O` as the molecule, how does the outcome read?
A: Its outcome is “inactive”.

Q: With `COS(=O)(=O)O` as the molecule, how does the outcome read?
A: Its outcome is “inactive”.

Q: For `CC1c2ccccc2CN1NC(=O)c1ccc(Cl)c(S(N)(=O)=O)c1` (configuration not stated), which outcome is on record?
A: The outcome was “inactive”.

Q: Which outcome does the source give for `C=C(C)c1cccc(C(C)(C)N=C=O)c1` here?
A: The outcome was “inactive”.

Q: For `C=CCCCCCCCC`, which outcome is on record?
A: Its outcome is “inactive”.

Q: With `O=S(=O)(O)c1ccc2c(N=Nc3ccc(S(=O)(=O)O)c4ccccc34)c(O)c(S(=O)(=O)O)cc2c1` as the molecule, how does the outcome read?
A: The outcome was “inactive”.

Q: Which outcome does the source give for `CC(C)=CCC[C@@](C)(O)[C@H]1CC=C(C)CC1` here?
A: The outcome was “inactive”.

Q: With `CN(C)CCCCl` as the molecule, how does the outcome read?
A: The outcome was “inactive”.

Q: For `CCC(=O)c1c(O)cc(O)cc1O`, which outcome is on record?
A: The outcome was “inactive”.

Q: With `Nc1nc(-c2ccccc2)c(Br)c(=O)[nH]1` as the molecule, how does the outcome read?
A: The outcome was “inactive”.

Q: Which outcome does the source give for `CSc1cnccn1` here?
A: Its outcome is “inactive”.

Q: Which fluorescence, % of Rose Bengal does the source give for `O=C1c2ccccc2C(=O)c2cc(Cl)ccc21` here?
A: Its fluorescence, % of Rose Bengal is -0.0228% [at 3.72 µM] (inactive).

Q: For `CC(C)Nc1ccccc1`, which outcome is on record?
A: The outcome was “inactive”.

Q: Which outcome does the source give for `C[C@@H](O)C(=O)O` here?
A: Its outcome is “inactive”.

Q: Which outcome does the source give for `OC[C@@H](O)C(O)[C@@H](O)CO` (some centres not stated) here?
A: The outcome was “inactive”.

Q: For `O=C1CCCCO1`, which outcome is on record?
A: The outcome was “inactive”.

Q: Which outcome does the source give for `CCCCOC(=O)[C@H](C)O` here?
A: Its outcome is “inactive”.

Q: For `Cn1c(=O)c2[nH]c(Br)nc2n(C)c1=O`, which outcome is on record?
A: Its outcome is “inactive”.

Q: For `Cc1ccnc(N)c1`, which outcome is on record?
A: The outcome was “inactive”.

Q: For `Cc1cccc(Cl)c1`, which outcome is on record?
A: The outcome was “inactive”.

Q: Which fluorescence, % of Rose Bengal does the source give for `[O]=[Mo](=[O])=[O]` here?
A: Its fluorescence, % of Rose Bengal is 0.0301% [at 18.6 µM] (inactive).

Q: With `CC1=NN(c2ccc(S(=O)(=O)O)cc2)C(=O)C1` as the molecule, how does the outcome read?
A: The outcome was “inactive”.

Q: With `CC(C)OC(=O)OCOP(=O)(CO[C@H](C)Cn1cnc2c(N)ncnc21)OCOC(=O)OC(C)C` as the molecule, how does the outcome read?
A: Its outcome is “inactive”.

Q: With `C/C(CC(C)C)=N\O` as the molecule, how does the outcome read?
A: Its outcome is “inactive”.

Q: For `C=CCCCC`, which outcome is on record?
A: Its outcome is “inactive”.

Q: With `C=C(C)[C@@H]1CC=C(C)CC1` as the molecule, how does the outcome read?
A: The outcome was “inactive”.

Q: With `CC(CO)(CO)CO` as the molecule, how does the outcome read?
A: Its outcome is “inactive”.

Q: For `O=C1OCCO1`, which outcome is on record?
A: Its outcome is “inactive”.

Q: Which outcome does the source give for `CC(=O)CC(=O)OC(C)(C)C` here?
A: The outcome was “inactive”.

Q: Which outcome does the source give for `CC1OCCC1=O` (configuration not stated) here?
A: The outcome was “inactive”.

Assay: qHTS assay to test for compound auto fluorescence at 460 nm (blue) in HepG2 cell free culture (AID 720685)
Conditions: Cell-free culture medium, blue autofluorescence 405/460 nm; series mostly up to 91.3 µM
In short: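 Cell-free plates of MEM plus 10% FBS received 23 nL compound or DMSO vehicle; blue-channel (405/460 nm) intensity scored against triamterene as reference fluorophore.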

Q: Which outcome does the source give for `CC1CCc2c(N3CCC(O)CC3)c(F)cc3c(=O)c(C(=O)O)cn1c23` (configuration not stated) here?
A: Its outcome is “inactive”.

Q: Which outcome does the source give for `Cc1ccc(C(C)NC(=O)[C@@H](NC(=O)OC(C)C)C(C)C)cc1` (some centres not stated) here?
A: Its outcome is “inactive”.

Q: For `CN(C)CC/C=C1/c2ccccc2COc2ccc(CC(=O)O)cc21`, which outcome is on record?
A: The outcome was “inactive”.

Q: Which outcome does the source give for `Cc1cc(C)c(C(=O)O)c(C)c1` here?
A: Its outcome is “inactive”.

Q: Which outcome does the source give for `CC1(C)[C@H]2CC[C@](C)(C2)[C@H]1O` here?
A: The outcome was “inactive”.

Q: With `COS(=O)(=O)O` as the molecule, how does the outcome read?
A: The outcome was “inactive”.

Q: Which outcome does the source give for `CC1c2ccccc2CN1NC(=O)c1ccc(Cl)c(S(N)(=O)=O)c1` (configuration not stated) here?
A: The outcome was “inactive”.

Q: With `C=C(C)c1cccc(C(C)(C)N=C=O)c1` as the molecule, how does the outcome read?
A: The outcome was “inactive”.

Q: For `C=CCCCCCCCC`, which outcome is on record?
A: Its outcome is “inactive”.

Q: Which outcome does the source give for `O=S(=O)(O)c1ccc2c(N=Nc3ccc(S(=O)(=O)O)c4ccccc34)c(O)c(S(=O)(=O)O)cc2c1` here?
A: Its outcome is “inactive”.

Q: With `CC(C)=CCC[C@@](C)(O)[C@H]1CC=C(C)CC1` as the molecule, how does the outcome read?
A: The outcome was “inactive”.

Q: For `CN(C)CCCCl`, which outcome is on record?
A: Its outcome is “inactive”.

Q: With `CCC(=O)c1c(O)cc(O)cc1O` as the molecule, how does the outcome read?
A: The outcome was “inactive”.

Q: With `Nc1nc(-c2ccccc2)c(Br)c(=O)[nH]1` as the molecule, how does the outcome read?
A: Its outcome is “inactive”.

Q: For `CSc1cnccn1`, which outcome is on record?
A: Its outcome is “inactive”.

Q: Which fluorescence, % of fluorescent control does the source give for `O=C1c2ccccc2C(=O)c2cc(Cl)ccc21` here?
A: Its fluorescence, % of fluorescent control is -0.0625% [at 3.72 µM] (inactive).

Q: Which outcome does the source give for `CC(C)Nc1ccccc1` here?
A: The outcome was “inactive”.

Q: For `C[C@@H](O)C(=O)O`, which outcome is on record?
A: The outcome was “inactive”.

Q: With `OC[C@@H](O)C(O)[C@@H](O)CO` (some centres not stated) as the molecule, how does the outcome read?
A: The outcome was “inactive”.

Q: Which outcome does the source give for `O=C1CCCCO1` here?
A: Its outcome is “inactive”.

Q: Which outcome does the source give for `CCCCOC(=O)[C@H](C)O` here?
A: The outcome was “inactive”.

Q: For `Cn1c(=O)c2[nH]c(Br)nc2n(C)c1=O`, which outcome is on record?
A: Its outcome is “inactive”.

Q: Which outcome does the source give for `Cc1ccnc(N)c1` here?
A: The outcome was “inactive”.

Q: For `Cc1cccc(Cl)c1`, which outcome is on record?
A: The outcome was “inactive”.

Q: Which fluorescence, % of fluorescent control does the source give for `[O]=[Mo](=[O])=[O]` here?
A: Its fluorescence, % of fluorescent control is 0.041% [at 18.6 µM] (inactive).

Q: Which outcome does the source give for `CC1=NN(c2ccc(S(=O)(=O)O)cc2)C(=O)C1` here?
A: Its outcome is “inactive”.

Q: With `CC(C)OC(=O)OCOP(=O)(CO[C@H](C)Cn1cnc2c(N)ncnc21)OCOC(=O)OC(C)C` as the molecule, how does the outcome read?
A: Its outcome is “inactive”.

Q: Which outcome does the source give for `C/C(CC(C)C)=N\O` here?
A: The outcome was “inactive”.

Q: With `C=CCCCC` as the molecule, how does the outcome read?
A: Its outcome is “inactive”.

Q: With `C=C(C)[C@@H]1CC=C(C)CC1` as the molecule, how does the outcome read?
A: The outcome was “inactive”.

Q: Which outcome does the source give for `CC(CO)(CO)CO` here?
A: The outcome was “inactive”.

Q: For `O=C1OCCO1`, which outcome is on record?
A: Its outcome is “inactive”.

Q: For `CC(=O)CC(=O)OC(C)(C)C`, which outcome is on record?
A: Its outcome is “inactive”.

Q: With `CC1OCCC1=O` (configuration not stated) as the molecule, how does the outcome read?
A: The outcome was “inactive”.
